Results on 21 sequences are retold here after the supplement of paper PMC10681739.
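Also: Full-length recombinant human ETS1 or RUNX1 bound to double-stranded 36-bp genomic probes on microarrays, detected by protein-specific primary antibody and Alexa488 secondary, spot fluorescence as median of four replicate spots.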

The target of this test is RUNX1 (UniProt Q01196). The test can be described thus: RUNX1 binding intensity (PBM fluorescence) in presence of ETS1, normalised to RUNX1-only experiment (arbitrary fluorescence units); higher = stronger binding. The note with it: RUNX1 concentration 2 nM; ETS1 concentration 25 nM. As to the method: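 Cooperative gcPBM on 36-bp genomic probes with neighbouring ETS1 and RUNX1 sites. Recombinant human RUNX1 (2 nM) was incubated alone or with ETS1 (25 nM) and detected with anti-RUNX1 antibody plus Alexa488 secondary. Values are medians over 4 replicate spots; the RUNX1+ETS1 data were normalised to the RUNX1-only data. The probes sit in constant array flanks that are not printed.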
RUNX1, sequence (Q01196 whole entry): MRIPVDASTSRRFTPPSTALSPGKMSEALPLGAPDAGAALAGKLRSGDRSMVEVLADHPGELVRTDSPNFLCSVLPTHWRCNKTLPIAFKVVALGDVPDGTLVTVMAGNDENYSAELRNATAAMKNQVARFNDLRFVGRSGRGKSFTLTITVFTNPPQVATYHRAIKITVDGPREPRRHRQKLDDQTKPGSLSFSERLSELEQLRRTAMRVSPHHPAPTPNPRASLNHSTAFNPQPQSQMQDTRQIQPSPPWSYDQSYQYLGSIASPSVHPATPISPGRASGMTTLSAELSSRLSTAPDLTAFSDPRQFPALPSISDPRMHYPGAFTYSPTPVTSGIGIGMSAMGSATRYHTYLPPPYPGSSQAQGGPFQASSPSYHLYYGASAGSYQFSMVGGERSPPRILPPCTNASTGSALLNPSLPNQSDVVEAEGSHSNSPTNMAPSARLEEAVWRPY
For the sequence GAAATTTCCGCTTTCTTTCTGCAGCAGGAACCGCGG, the RUNX1 binding intensity is 2550.
Take GGCCAGGCAGGAAGTCCCGCGCCACAAGCGGCCGTC: the RUNX1 binding intensity was 1230.
With GCGCAAGGATCCGGTTTGTTGTGGTGTGGGGAGGGG, the RUNX1 binding intensity was 1070.
The same measure for GCGGGCGGAAGTGCCGAGGTTGTACCGCGGCGCTGG: 1200.
For the sequence AGAATCGCATCAGGATGTGGTGAGGGAGCACATTTG, the RUNX1 binding intensity worked out at 969.
The same measure for GTTGCAGGAAACGATGGGTTTTGTGGTATGAACTGC: 1700; for AATCTGAAACAGGAAATAAGTCTGTGGTTGTGTGTT: 1540.
CTGTCCCTAGCAGGATGTGGTTTGCACATTGCTGCT: the RUNX1 binding intensity came out at 4600.
The same measure for GGCCTCGGCCACATCCGGGTTCCACCGCAGATTCGG: 6490.
Consider TCATATCCGGCAGGAATGGGTTTTGTGGCTTTGTGC, for which the RUNX1 binding intensity was determined as 3620.
Next, GATTGTTATGTCCGGAAACCGCTTATCAGAGCCCTG: 1590.
With TGGCTTTGCAGAAGGAAGCTGTGGTTTCTGGTCTTC, the RUNX1 binding intensity is 1010.
Next, AACCATTACAGGATGTGAGATTCAAACCACTAACAG: 1180; AAAGCATTTCCTGCCTTGACTTAACCACAAGACAGG: 4320.
Next, GGGTCTCCAGGAAGCCACTCACCACAAACTTTGACA: 1480; CCGCTGAGAACAGGATGTGGGTGTCAGGAGGTGAAG: 1530; CCATGCACAACAGGATGTGGTTAGACAGTCAAAATT: 11900.
Take GTAGGGAAGACGGGATGTGGGTTTTCAGCCGTGGCC: the RUNX1 binding intensity is 2520.
The same measure for TCTAAATCACTTCCTGTTACAGAAACCACAGGCCTG: 4430; for GCCAACAGGAAGCTGGAAGCCAACCGCACTGTGTGC: 1670.
As to CAGGCTCGCCACAGGGGAAGTGGTTAGGGCGGGTCC, the RUNX1 binding intensity came out at 890.
